Data as given in PubChem BioAssay (Tox21).
Several values for one entry are separate records, joined by “and”; a condition that tells them apart may be missing. Identical values can stand only once. Inconclusive results are not listed. A call without a number means that no potency is given here. Activity calls are given as the source filed them. Unless noted, the call rests on the fitted dose curve; in most records, active means well fitted curve in the direction sought with a large enough effect in the repeat runs; inconclusive means weak or mixed curves; inactive means no such curve, though single readings can be large; an effect the other way counts as inactive or inconclusive.

Legend:
[1] = molecular target: Estrogen receptor beta (Homo sapiens) (UniProt Q92731); experiment: qHTS assay to identify small molecule agonists of the estrogen receptor beta (ER-beta) signaling pathway (AID 1259377; active means well fitted activation curve with a large enough effect in the signal ratio in the repeat runs, not every such curve was filed as active; the % refers to the signal ratio)
Summary of the method: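 Beta-lactamase reporter readout: fluorescence of LiveBLAzer B/G FRET substrate after 2 h at room temperature, following 16 h compound treatment of ER-beta-UAS-bla HEK293T cells at 37C in 2% charcoal-stripped FBS medium.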

[2] = molecular target: Estrogen receptor beta (Homo sapiens) (UniProt Q92731); experiment: qHTS assay to identify small molecule antagonists of the estrogen receptor beta (ER-beta) signaling pathway (AID 1259378; active means well fitted inhibition curve with a large enough effect in the signal ratio in the repeat runs, not every such curve was filed as active; the % refers to the signal ratio; further: potency means the concentration at half of the fitted maximal effect)
Summary of the method: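 Antagonist mode: compounds added to beta-lactamase reporter HEK293T ER-beta-UAS cells stimulated with E2 (1nM final), 16 hr at 37C. LiveBLAzer B/G FRET substrate, 2 hours room temperature, fluorescence read-out.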

[3] = qHTS assay to identify small molecule agonists of the androgen receptor (AR) signaling pathway in the presence of an antagonist - cell viability counter screen (AID 1259379);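 further: MDA-kb2 human breast cancer cells carrying an MMTV luciferase reporter; series mostly up to about 92 µM; nearly all actives have a fitted effect of over 25% in size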
Summary of the method: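 Each compound was tested at 15 concentrations on MDA-kb2 cells in the presence of 3.0uM nilutamide. Viability was measured by CellTiter-Fluor fluorescence after a 16 hr incubation at 37C in a CO2-free atmosphere.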

[4] = qHTS assay to identify small molecule agonists of the estrogen receptor beta (ER-beta) signaling pathway - cell viability counter screen (AID 1259380); further: nearly all actives have a fitted effect of over 30% in size; further: potency means the concentration at half of the fitted maximal effect
Summary of the method: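 Compounds dissolved in DMSO were pin-transferred onto ER-beta-UAS-bla HEK293T cells that had settled 6 hr, and exposure ran 16 hr at 37C. Following the reporter read, CellTiter-Glo luminescence after 30 min at room temperature indicated cytotoxicity.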

[5] = qHTS assay to identify small molecule antagonists of the estrogen receptor beta (ER-beta) signaling pathway - cell viability counter screen (AID 1259382);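 further: HEK293T cells carrying ER-beta-UAS-bla reporter stimulated with estradiol; series mostly up to about 92 µM; nearly all actives have a fitted effect of over 55% in size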
Summary of the method: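 CellTiter-Glo ATP luminescence measured after the LiveBLAzer read in the same wells; ER-beta-UAS-bla HEK293T cells, 16 hr compound treatment with 1nM 17-beta-estradiol agonist at 37C, 5% CO2.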

[6] = molecular target: Estrogen receptor (Homo sapiens) (UniProt P03372); experiment: qHTS assay to identify small molecule agonists of the estrogen receptor alpha (ER-alpha) signaling pathway in the presence of an antagonist (AID 1259383; calls by dose curve; further: top concentration of the series differs between compounds; nearly all actives have a fitted effect of over 15% in size)
Summary of the method: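 Luminescent ERE-luciferase reporter, VM7Luc4E2 cells (endogenous ER-alpha); 10.0nM ICI-182,780 final; 15-point compound titration; 22hr at 37C; ONE-Glo, 30min RT.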

[7] = qHTS assay to identify small molecule agonists or antagonists of the thyroid stimulating hormone receptor (TSHR) signaling pathway - wild type cell line counter screen (AID 1259384; calls by dose curve)
Summary of the method: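 Counter screen in untransfected Hek293: compounds (15-point titration, triplicate) plus phosphodiesterase inhibitor Ro20-1724 added after 18 h plating; 30 min RT. Intracellular cAMP via competitive d2/cryptate immunoassay, 1 h incubation.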

[8] = molecular target: Thyrotropin receptor (Homo sapiens) (UniProt P16473); experiment: qHTS assay to identify small molecule antagonists of the thyroid stimulating hormone receptor (TSHR) signaling pathway (AID 1259385; calls by dose curve; further: nearly all actives have a fitted effect of over 20% in size)
Summary of the method: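 Antagonist mode: compound-treated TSHR-expressing HEK293 cells were stimulated with 1.5 ng/mL TSH (final) in presence of Ro20-1724 for 30 min at RT. HTRF cAMP detection after 1 h; each compound tested at 15 concentrations, triplicate.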

[9] = qHTS assay to identify small molecule agonists of the estrogen receptor alpha (ER-alpha) signaling pathway in the presence of an antagonist - cell viability counter screen (AID 1259386);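 further: series mostly up to about 92 µM; cells exposed to compounds for 22 h at 37 °C before the viability read; nearly all actives have a fitted effect of over 30% in size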
Summary of the method: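 Using estrogen-depleted VM7Luc4E2 cells, the 15-concentration compound series was applied together with 10.0nM ICI-182,780 and incubated 22hr at 37C/5% CO2. Cell viability was then scored by CellTiter-Fluor.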

[10] = molecular target: Progesterone receptor (Homo sapiens) (UniProt P06401); experiment: qHTS assay to identify small molecule agonists of the progesterone receptor (PR) signaling pathway (AID 1346784; calls by dose curve; further: nearly all actives have a fitted effect of over 30% in size)
Summary of the method: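 HEK 293T PR-UAS-bla reporter cells, 2% charcoal-stripped FBS; 6 hr settle at 37C/5% CO2, compound (DMSO) 16 hr, LiveBLAzer B/G FRET substrate 2 hr RT, fluorescence intensity read.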

[11] = molecular target: Progesterone receptor (Homo sapiens) (UniProt P06401); experiment: qHTS assay to identify small molecule antagonists of the progesterone receptor (PR) signaling pathway (AID 1346795; active means well fitted inhibition curve with a large enough effect in the signal ratio in the repeat runs, not every such curve was filed as active; the % refers to the signal ratio; further: potency means the concentration at half of the fitted maximal effect)
Summary of the method: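 Beta-lactamase reporter, HEK293T PR-UAS-bla line; 2% charcoal-stripped FBS; 6 hr pre-incubation, 37C/5% CO2. Compound + R5020 1 nM final, 16 hr. LiveBLAzer B/G FRET substrate, 2 hr RT; fluorescence intensity read.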

[12] = qHTS assay to identify small molecule antagonists of the progesterone receptor (PR) signaling pathway - cell viability counter screen (AID 1346798); further: series mostly up to about 92 µM; nearly all actives have a fitted effect of over 50% in size
Summary of the method: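 Luminescence readout (CellTiter-Glo, 30 min, RT) of viability in PR-UAS-bla HEK293T cells exposed to compound and R5020 agonist for 16 hr at 37C, 5% CO2; run in the same wells as the beta-lactamase reporter read.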

[13] = qHTS assay to identify small molecule agonists of the progesterone receptor (PR) signaling pathway - cell viability counter screen (AID 1346799; calls by dose curve; further: nearly all actives have a fitted effect of over 45% in size)
Summary of the method: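 HEK293T PR-UAS-bla, 3,000 cells/well, 2% charcoal-stripped FBS; 6 h settle, compound 16 h at 37C/5% CO2; LiveBLAzer 2 h RT, then CellTiter-Glo 30 min RT, luminescence read.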

[14] = qHTS assay to identify small molecule antagonists of the TGF-beta/Smad signaling pathway - cell viability counter screen (AID 1346824); further: nearly all actives have a fitted effect of over 50% in size
Summary of the method: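 Cytotoxicity counter-screen run in the same wells as the beta-lactamase Smad reporter read: CellTiter-Glo luminescence after 30 min at room temperature. HEK 293T SBE-bla cells had 5 hr compound exposure at 37 C with TGF-beta1 (0.25 ng/mL stock).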

[15] = qHTS assay to identify small molecule agonists of the TGF-beta/Smad signaling pathway - cell viability counter screen (AID 1346829); further: top concentration of the series differs between compounds; nearly all actives have a fitted effect of over 45% in size
Summary of the method: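 CellTiter-Glo luminescence readout; SBE-bla HEK 293T cells, overnight plating, compound 5 hr at 37 C/5% CO2, then bla substrate 2 hr RT, then CellTiter-Glo 30 min RT.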

[16] = qHTS assay to identify small molecule agonists of the TGF-beta/Smad signaling pathway (AID 1346859; active means well fitted activation curve with a large enough effect in the signal ratio in the repeat runs, not every such curve was filed as active; the % refers to the signal ratio; further: series mostly up to about 77 µM)
Summary of the method: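 Read-out: fluorescence at 460 and 530 nm (405 nm excitation) after a 2 hr room-temperature incubation with beta-lactamase FRET substrate. SBE-bla HEK 293T cells had been treated with test compounds for 5 hr at 37 C.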

[17] = molecular target: Thyrotropin-releasing hormone receptor (Homo sapiens) (UniProt P34981); experiment: qHTS assay to identify small molecule antagonists of the thyrotropin-releasing hormone receptor (TRHR) signaling pathway (AID 1346877; active means well fitted inhibition curve with a large enough effect in the repeat runs, not every such curve was filed as active; further: series mostly up to about 51 µM)
Summary of the method: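 Calcium signal in dye-loaded TRHR/HEK293 cells; compounds added 5 min before TRH (1 nM final); fluorescence monitored 3 min at 1 s steps.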

[18] = molecular target: Thyrotropin-releasing hormone receptor (Homo sapiens) (UniProt P34981); experiment: qHTS assay to identify small molecule agonists of the thyrotropin-releasing hormone receptor (TRHR) signaling pathway (AID 1346891; calls by dose curve;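 further: HEK293 cells expressing TRHR with calcium dye readout; series mostly up to about 58 µM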)
Summary of the method: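 HEK293/TRHR cells, 1500 per well, 18 h 37 °C; Ca dye 2 h 37 °C; pin-tool compound addition (agonist mode); kinetic fluorescence 3 min, 1 s reads; 15 concentrations, triplicate.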

[19] = Human pregnane X receptor (PXR) small molecule agonists, qHTS cell viability counter screen (AID 1346977); further: nearly all actives have a fitted effect of over 50% in size
Summary of the method: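 Fluorescence read-out (CellTiter-Fluor) of viability in PXR-Luc HepG2 cells, multiplexed with the luciferase agonist read. Compounds in DMSO added after 5hr plating; 24hr total exposure at 37C, 5% CO2.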

[20] = molecular target: Androgen receptor (Homo sapiens) (UniProt P10275); experiment: qHTS assay to identify small molecule agonists of the androgen receptor (AR) signaling pathway in the presence of an antagonist (AID 1259381; calls by dose curve; further: nearly all actives have a fitted effect of over 15% in size)
Summary of the method: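 Plated MDA-kb2 cells (3,000/well) were pre-incubated 5hr, given nilutamide (3.0uM final) or buffer, then dosed with compounds in DMSO at 15 concentrations. Luciferase activity was quantified by luminescence after 16hr at 37C.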

Chain of Progesterone receptor (Homo sapiens) (P06401 whole entry, looked up): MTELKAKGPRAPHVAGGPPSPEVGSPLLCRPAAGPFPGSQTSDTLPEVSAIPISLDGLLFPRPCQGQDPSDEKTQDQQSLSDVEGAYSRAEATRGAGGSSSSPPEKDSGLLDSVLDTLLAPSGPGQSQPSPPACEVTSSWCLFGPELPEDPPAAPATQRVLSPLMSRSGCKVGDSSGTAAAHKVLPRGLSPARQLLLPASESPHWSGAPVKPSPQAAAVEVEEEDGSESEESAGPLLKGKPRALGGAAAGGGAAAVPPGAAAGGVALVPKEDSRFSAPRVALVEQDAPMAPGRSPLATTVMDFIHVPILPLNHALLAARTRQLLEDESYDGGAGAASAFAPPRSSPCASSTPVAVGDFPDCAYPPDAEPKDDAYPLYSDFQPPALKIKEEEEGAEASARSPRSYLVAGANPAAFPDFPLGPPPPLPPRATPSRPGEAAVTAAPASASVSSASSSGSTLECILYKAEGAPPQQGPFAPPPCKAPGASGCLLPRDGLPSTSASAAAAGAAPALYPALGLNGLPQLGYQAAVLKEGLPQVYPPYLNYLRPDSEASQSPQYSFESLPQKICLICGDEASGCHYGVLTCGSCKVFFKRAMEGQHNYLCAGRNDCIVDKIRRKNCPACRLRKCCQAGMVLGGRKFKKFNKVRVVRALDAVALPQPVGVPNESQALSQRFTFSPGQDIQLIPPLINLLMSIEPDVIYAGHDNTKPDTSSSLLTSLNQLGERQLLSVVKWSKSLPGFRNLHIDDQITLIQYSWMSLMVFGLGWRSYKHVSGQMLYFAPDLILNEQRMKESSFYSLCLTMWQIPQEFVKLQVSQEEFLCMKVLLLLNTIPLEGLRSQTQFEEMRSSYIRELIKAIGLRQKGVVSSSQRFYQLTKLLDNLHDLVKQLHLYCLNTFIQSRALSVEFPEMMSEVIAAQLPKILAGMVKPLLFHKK
Chain of Estrogen receptor beta (Homo sapiens) (Q92731 whole entry, looked up): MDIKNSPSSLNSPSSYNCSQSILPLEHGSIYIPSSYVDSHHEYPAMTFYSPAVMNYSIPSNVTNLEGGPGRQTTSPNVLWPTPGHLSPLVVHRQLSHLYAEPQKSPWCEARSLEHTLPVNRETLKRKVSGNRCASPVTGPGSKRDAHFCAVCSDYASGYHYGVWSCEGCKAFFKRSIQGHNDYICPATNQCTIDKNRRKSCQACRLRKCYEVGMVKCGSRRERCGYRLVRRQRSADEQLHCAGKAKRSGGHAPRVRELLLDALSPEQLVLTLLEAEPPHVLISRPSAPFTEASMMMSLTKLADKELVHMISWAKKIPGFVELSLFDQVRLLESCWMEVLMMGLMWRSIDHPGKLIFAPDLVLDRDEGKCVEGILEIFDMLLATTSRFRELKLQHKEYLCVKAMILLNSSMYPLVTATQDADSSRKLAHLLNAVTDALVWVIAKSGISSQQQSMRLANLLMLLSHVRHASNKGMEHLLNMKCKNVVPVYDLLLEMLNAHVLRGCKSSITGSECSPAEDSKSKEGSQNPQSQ
Chain of Thyrotropin receptor (Homo sapiens) (P16473 whole entry, looked up): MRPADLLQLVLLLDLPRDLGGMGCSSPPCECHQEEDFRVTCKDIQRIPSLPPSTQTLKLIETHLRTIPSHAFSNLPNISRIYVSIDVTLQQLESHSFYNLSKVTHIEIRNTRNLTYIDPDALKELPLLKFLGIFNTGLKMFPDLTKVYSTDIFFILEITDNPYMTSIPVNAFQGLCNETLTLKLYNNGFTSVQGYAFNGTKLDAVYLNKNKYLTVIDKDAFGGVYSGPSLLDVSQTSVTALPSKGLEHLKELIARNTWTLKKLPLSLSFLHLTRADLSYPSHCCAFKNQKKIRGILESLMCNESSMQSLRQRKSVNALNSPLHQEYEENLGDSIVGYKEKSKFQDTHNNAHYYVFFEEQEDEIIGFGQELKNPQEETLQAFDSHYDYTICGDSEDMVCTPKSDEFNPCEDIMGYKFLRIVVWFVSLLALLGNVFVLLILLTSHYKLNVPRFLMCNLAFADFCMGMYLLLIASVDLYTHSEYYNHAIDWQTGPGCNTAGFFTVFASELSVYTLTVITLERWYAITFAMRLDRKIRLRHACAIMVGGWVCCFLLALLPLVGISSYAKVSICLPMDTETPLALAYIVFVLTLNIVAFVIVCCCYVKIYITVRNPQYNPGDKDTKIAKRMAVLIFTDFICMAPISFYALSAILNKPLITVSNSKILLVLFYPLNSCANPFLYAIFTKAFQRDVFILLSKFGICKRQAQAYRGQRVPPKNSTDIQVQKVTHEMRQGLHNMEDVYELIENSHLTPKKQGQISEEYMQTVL
Chain of Thyrotropin-releasing hormone receptor (Homo sapiens) (P34981 whole entry, looked up): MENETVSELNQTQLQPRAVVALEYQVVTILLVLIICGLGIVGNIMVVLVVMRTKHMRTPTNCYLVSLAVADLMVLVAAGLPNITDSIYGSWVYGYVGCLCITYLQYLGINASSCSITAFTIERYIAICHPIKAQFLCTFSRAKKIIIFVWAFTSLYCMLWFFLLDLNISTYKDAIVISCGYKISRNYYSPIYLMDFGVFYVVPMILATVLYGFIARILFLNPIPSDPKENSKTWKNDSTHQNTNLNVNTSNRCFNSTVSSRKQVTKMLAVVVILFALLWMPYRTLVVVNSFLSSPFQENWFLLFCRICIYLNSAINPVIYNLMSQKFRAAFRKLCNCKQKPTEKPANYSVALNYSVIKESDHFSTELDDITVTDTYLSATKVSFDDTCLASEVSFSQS
Chain of Estrogen receptor (Homo sapiens) (P03372 whole entry, looked up): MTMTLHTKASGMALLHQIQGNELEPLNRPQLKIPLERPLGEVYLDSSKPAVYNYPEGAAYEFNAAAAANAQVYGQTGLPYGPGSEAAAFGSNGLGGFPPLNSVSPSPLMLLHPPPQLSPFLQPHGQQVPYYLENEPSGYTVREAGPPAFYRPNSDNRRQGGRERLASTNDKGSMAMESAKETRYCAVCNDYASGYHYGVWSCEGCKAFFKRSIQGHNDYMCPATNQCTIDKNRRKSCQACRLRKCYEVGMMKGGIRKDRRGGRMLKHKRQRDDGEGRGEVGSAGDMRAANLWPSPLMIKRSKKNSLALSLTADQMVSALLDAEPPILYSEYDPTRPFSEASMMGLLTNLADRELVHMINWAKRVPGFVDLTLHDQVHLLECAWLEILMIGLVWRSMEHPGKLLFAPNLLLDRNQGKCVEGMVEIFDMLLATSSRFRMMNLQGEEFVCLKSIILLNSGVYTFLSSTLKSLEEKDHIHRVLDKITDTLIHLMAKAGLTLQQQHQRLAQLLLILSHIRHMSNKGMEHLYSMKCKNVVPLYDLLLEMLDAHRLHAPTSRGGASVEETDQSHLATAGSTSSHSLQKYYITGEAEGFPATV
Chain of Androgen receptor (Homo sapiens) (P10275 whole entry, looked up): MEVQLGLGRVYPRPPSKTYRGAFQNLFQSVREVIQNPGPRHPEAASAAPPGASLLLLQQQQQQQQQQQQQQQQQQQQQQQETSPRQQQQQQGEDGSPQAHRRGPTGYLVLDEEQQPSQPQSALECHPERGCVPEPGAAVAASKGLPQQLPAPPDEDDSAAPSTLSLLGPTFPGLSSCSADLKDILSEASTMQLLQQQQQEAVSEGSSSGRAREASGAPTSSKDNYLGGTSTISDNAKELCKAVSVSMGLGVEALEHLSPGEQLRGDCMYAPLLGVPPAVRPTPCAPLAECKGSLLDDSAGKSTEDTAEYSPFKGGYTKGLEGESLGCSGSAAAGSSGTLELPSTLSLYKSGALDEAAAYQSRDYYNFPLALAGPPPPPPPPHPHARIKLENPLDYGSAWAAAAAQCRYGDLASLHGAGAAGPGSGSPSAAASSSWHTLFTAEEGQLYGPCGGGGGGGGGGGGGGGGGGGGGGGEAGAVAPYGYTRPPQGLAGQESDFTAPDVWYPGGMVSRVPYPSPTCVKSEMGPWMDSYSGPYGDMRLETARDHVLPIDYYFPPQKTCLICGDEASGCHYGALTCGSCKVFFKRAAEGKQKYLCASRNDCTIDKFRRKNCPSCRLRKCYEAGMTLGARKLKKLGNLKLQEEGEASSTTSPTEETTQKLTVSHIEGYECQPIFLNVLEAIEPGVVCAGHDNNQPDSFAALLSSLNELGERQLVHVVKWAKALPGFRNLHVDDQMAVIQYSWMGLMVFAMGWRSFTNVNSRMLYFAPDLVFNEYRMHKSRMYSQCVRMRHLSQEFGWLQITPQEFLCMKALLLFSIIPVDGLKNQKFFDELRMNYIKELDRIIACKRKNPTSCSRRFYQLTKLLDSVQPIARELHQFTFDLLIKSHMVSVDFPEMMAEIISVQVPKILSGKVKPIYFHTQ

| Compound | Potency [1] | Potency [2] | Potency [3] | Potency [4] | Potency [5] | Potency [6] | outcome [7] | Potency [8] | Potency [9] | Potency [10] | Potency [11] | Potency [12] | Potency [13] | Potency [14] | Potency [15] | outcome [16] | Potency [17] | Potency [18] | Potency [19] | Potency [20] |
| --- | --- | --- | --- | --- | --- | --- | --- | --- | --- | --- | --- | --- | --- | --- | --- | --- | --- | --- | --- | --- |
| Clc1ccc(-c2ccccc2)cc1 | inactive | inactive | inactive | inactive | inactive | inactive | inactive | inactive | inactive | inactive | inactive | inactive | inactive | inactive | inactive | inactive | inactive | inactive | inactive |  |
| CC1(C)[C@H](C(=O)O[C@H](C#N)c2cccc(Oc3ccccc3)c2)[C@@H]1/C=C(\Cl)C(F)(F)F | inactive | inactive | inactive | inactive | inactive |  | inactive | inactive | inactive | inactive |  | inactive | inactive | inactive | inactive | inactive | inactive | inactive | inactive |  |
| Clc1ccc(C(c2ccccc2Cl)C(Cl)(Cl)Cl)cc1 (stereo not given) | inactive | 6.15 µM (active) and 8.02 µM (active) | inactive | 48.9 µM (active) | inactive |  |  |  | inactive | inactive | 4.51 µM (active) | inactive |  | inactive | inactive | inactive | inactive | inactive | inactive |  |
| CCCCOP(=O)(CCCC)OCCCC | inactive | inactive | inactive |  | inactive |  |  |  | inactive | inactive | inactive | inactive | inactive | inactive | inactive | inactive |  |  | inactive | inactive |
| Cc1cc(C(F)(C(F)(F)F)C(F)(F)F)ccc1NC(=O)c1cccc(I)c1C(=O)NC(C)(C)CS(C)(=O)=O | inactive | inactive | inactive | 19.4 µM (active) |  | inactive | inactive | inactive | inactive |  |  | inactive | inactive | inactive | inactive | inactive | inactive | inactive | inactive |  |
| NNC(=O)c1ccccc1 | inactive | inactive | inactive |  | inactive | inactive | inactive | inactive | inactive | inactive | inactive | inactive | inactive | inactive | inactive | inactive | inactive | inactive | inactive |  |
| COCC(=O)N(c1c(C)cccc1C)[C@H](C)C(=O)OC | inactive | inactive | inactive |  | inactive | inactive | inactive | inactive | inactive | inactive | inactive | inactive | inactive |  | inactive | inactive | inactive | inactive | inactive |  |
| CN(C)CCc1c[nH]c2cccc(O)c12 | inactive | inactive | inactive |  | inactive |  |  |  | inactive | inactive |  |  |  | inactive | inactive | inactive |  |  |  |  |
